Results taken from PubChem BioAssay.
A number with no mark means an inactive call.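 Rule for the calls, unless noted: active = viability at or below 27.92% in each of two runs, the all-compound median minus 4 SD; inconclusive = no clear call, values can overlap the other calls; inactive = the rest.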 Results filed as inconclusive are left out.

Assay: viability of PTEN-null HCT116 cells – cell-based, HCT116 clonal line, CellTiter-Glo, pilot screen (AID 824);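 note: 0% = 20 µM Hyamine control and 100% = vehicle cell control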
Conditions: HCT116 PTEN-deleted viability, 60 h, at 10 µM, hits give low values

Compound	viability [%]
O=C1C(O)CC2c3ccccc3CC3(CCCC3)N12 (stereo not given)	90.4
Cc1ccc(OCC(=O)n2nc(C)cc2C)c(Br)c1	94.3
Cc1c(C(=O)N2CCN(CCc3ccccc3)CC2)oc2ccccc12	94.7
c1ccc2cc3[nH]c(CN4CCCCC4)nc3cc2c1	87.6
Cc1ccc(-n2nc(C)c3c(C)c(CCC(=O)NCc4ccco4)c(C)nc32)cc1	75.5
Cn1c(=O)c2c(nc(CN3CCOCC3)n2CCCO)n(C)c1=O	101
CCCCNC(=O)c1ccc2nc(-c3ccco3)c(-c3ccco3)nc2c1	97.5
Cc1ccnc(N2C(=O)c3ccccc3C2Nc2ccccc2Cl)c1 (stereo not given)	92.5
CN(CCNC(=O)Cn1c(=O)sc2ccccc21)Cc1ccccc1	82.3
CCOC(=O)c1c(C)oc2cc(Br)c(OC(C)C(=O)OCC)cc12 (stereo not given)	92
Oc1c(C(c2cccc(F)c2)N2CCN(Cc3ccccc3)CC2)sc2ncnn12 (stereo not given)	80.7
O=C(C1CC(=O)N(C2CCCC2)C1)N1CCN(c2ccc(F)cc2)CC1 (stereo not given)	95.2
CCCCCSc1nc2c(c(=O)[nH]c(=O)n2C)n1C(C)C	85.4
O=C(C(Cc1ccccc1)n1cccc1)N1CCc2ccccc21 (stereo not given)	68.2
CCOC(=O)C1=C(O)/C(=C/N(C)C)N=C1C	106
Cc1cc(C(=O)NC2CCCC2)on1	102
Cc1onc(-c2ccccc2Cl)c1C(=O)NCc1ccc2c(c1)cc(C)n2C	84.6
CCN(CCCNC(=O)Cn1cc2c(n1)CCCC2)c1cccc(C)c1	81.5
COc1ccc(C2NC(=O)c3n[nH]c(C)c32)c(OC)c1 (stereo not given)	103
S=c1nc(-c2ccccc2)n(CCCn2ccnc2)c2c1CCCC2	95.6

Compound	viability [%]
CC1CCN(CC(C)OC(=O)c2ccc3c(c2)OCCO3)CC1 (stereo not given)	105
CCN1CCCC(NC(=O)c2scc3c2CCCC3)C1 (stereo not given)	95.1
Cc1ccc(CNC(=O)CCS(=O)(=O)c2cccc3nsnc23)cc1	104
COC(=O)C1(C)NC(=O)c2ccccc2N1 (stereo not given)	99.2
COC(=O)c1ccccc1NS(=O)(=O)c1cn(C)c(=O)n(C)c1=O	92.6
CCOC(=O)c1ccc(NC(=O)CCC(=O)OC)cc1	98.3
COCCNS(=O)(=O)c1cccc2cccnc12	92.2
CCOC(=O)N1CCC(NC(=O)C2CCCCN2S(=O)(=O)c2ccc(F)cc2)CC1 (stereo not given)	89.6
COc1cc(NC(=O)C2CCCC2)c(OC)cc1Cl	78.4
CC(=O)NC(CCS(C)(=O)=O)C(=O)Nc1cc(Cl)ccc1Cl (stereo not given)	92
COc1cc(NC(=O)Cn2ncc3c2-c2ccccc2OC3)cc(OC)c1OC	83.5
COc1ccccc1-c1nnc(NC(=O)C(C)SC2=NCCS2)s1 (stereo not given)	91.2
C=CCn1c(=NC(=O)C2CC2)sc2cc(NC(C)=O)ccc21	101
Cc1nc(N2CCN(C)CC2)c2sc(=S)n(-c3ccccc3)c2n1	86.1
CC(=O)Nc1sc(N)nc1-c1ccccc1	99.5
CCCc1cc(C(=O)Nc2sc3c(c2C(=O)OCC)CCCC3)no1	99.5
CCCCN(C)CCNC(=O)Cn1c(=O)sc2ccccc21	96.6
COc1cccc(C(=O)NCC(c2cccnc2)N2CCN(c3ccccc3OC)CC2)c1 (stereo not given)	78
COc1ccc(CSc2nnnn2Cc2ccccc2)cc1OC	84.4
COc1ccc(NC(=O)Nc2cccc(OC)c2)cc1	93.4

Assay: RAM pathway blockade in budding yeast – dse1pr::URA3 reporter, 5-FOA selection, pilot screen (AID 869;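 active = inhibition over a set limit, the all-compound mean plus 3 SD, in both replicate runs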;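 note: 0% = DMSO wells with no growth and 100% = 10 µM 1-NA-PP1 with full growth; RAM network block rescues cells from 5-FOA so hits raise OD615 growth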)
Conditions: S. cerevisiae dse1pr::URA3 5-FOA growth, OD615, 2 d; at 10 µM; hits give high values; strain carries analog-sensitive mutant Cbk1 kinase

Compound	inhibition [%]
O=C1C(O)CC2c3ccccc3CC3(CCCC3)N12 (stereo not given)	0.65
Cc1ccc(OCC(=O)n2nc(C)cc2C)c(Br)c1	0.89
Cc1c(C(=O)N2CCN(CCc3ccccc3)CC2)oc2ccccc12	0.455
c1ccc2cc3[nH]c(CN4CCCCC4)nc3cc2c1	1.58
Cc1ccc(-n2nc(C)c3c(C)c(CCC(=O)NCc4ccco4)c(C)nc32)cc1	0.985
Cn1c(=O)c2c(nc(CN3CCOCC3)n2CCCO)n(C)c1=O	1.76
CCCCNC(=O)c1ccc2nc(-c3ccco3)c(-c3ccco3)nc2c1	1.85
Cc1ccnc(N2C(=O)c3ccccc3C2Nc2ccccc2Cl)c1 (stereo not given)	1.49
CN(CCNC(=O)Cn1c(=O)sc2ccccc21)Cc1ccccc1	1.27
CCOC(=O)c1c(C)oc2cc(Br)c(OC(C)C(=O)OCC)cc12 (stereo not given)	1.76
Oc1c(C(c2cccc(F)c2)N2CCN(Cc3ccccc3)CC2)sc2ncnn12 (stereo not given)	0.05
O=C(C1CC(=O)N(C2CCCC2)C1)N1CCN(c2ccc(F)cc2)CC1 (stereo not given)	1.39
CCCCCSc1nc2c(c(=O)[nH]c(=O)n2C)n1C(C)C	1.3
O=C(C(Cc1ccccc1)n1cccc1)N1CCc2ccccc21 (stereo not given)	2.29
CCOC(=O)C1=C(O)/C(=C/N(C)C)N=C1C	3.19
Cc1cc(C(=O)NC2CCCC2)on1	1.71
Cc1onc(-c2ccccc2Cl)c1C(=O)NCc1ccc2c(c1)cc(C)n2C	1.93
CCN(CCCNC(=O)Cn1cc2c(n1)CCCC2)c1cccc(C)c1	0.48
COc1ccc(C2NC(=O)c3n[nH]c(C)c32)c(OC)c1 (stereo not given)	2.85
S=c1nc(-c2ccccc2)n(CCCn2ccnc2)c2c1CCCC2	2.03

Compound	inhibition [%]
CC1CCN(CC(C)OC(=O)c2ccc3c(c2)OCCO3)CC1 (stereo not given)	1.62
CCN1CCCC(NC(=O)c2scc3c2CCCC3)C1 (stereo not given)	0.625
Cc1ccc(CNC(=O)CCS(=O)(=O)c2cccc3nsnc23)cc1	1.64
COC(=O)C1(C)NC(=O)c2ccccc2N1 (stereo not given)	0.47
COC(=O)c1ccccc1NS(=O)(=O)c1cn(C)c(=O)n(C)c1=O	0.585
CCOC(=O)c1ccc(NC(=O)CCC(=O)OC)cc1	1.98
COCCNS(=O)(=O)c1cccc2cccnc12	2.52
CCOC(=O)N1CCC(NC(=O)C2CCCCN2S(=O)(=O)c2ccc(F)cc2)CC1 (stereo not given)	0.405
COc1cc(NC(=O)C2CCCC2)c(OC)cc1Cl	1.02
CC(=O)NC(CCS(C)(=O)=O)C(=O)Nc1cc(Cl)ccc1Cl (stereo not given)	2.08
COc1cc(NC(=O)Cn2ncc3c2-c2ccccc2OC3)cc(OC)c1OC	2.05
COc1ccccc1-c1nnc(NC(=O)C(C)SC2=NCCS2)s1 (stereo not given)	-0.115
C=CCn1c(=NC(=O)C2CC2)sc2cc(NC(C)=O)ccc21	0.675
Cc1nc(N2CCN(C)CC2)c2sc(=S)n(-c3ccccc3)c2n1	1.31
CC(=O)Nc1sc(N)nc1-c1ccccc1	0.055
CCCc1cc(C(=O)Nc2sc3c(c2C(=O)OCC)CCCC3)no1	3.09
CCCCN(C)CCNC(=O)Cn1c(=O)sc2ccccc21	1.31
COc1cccc(C(=O)NCC(c2cccnc2)N2CCN(c3ccccc3OC)CC2)c1 (stereo not given)	1.87
COc1ccc(CSc2nnnn2Cc2ccccc2)cc1OC	0.785
COc1ccc(NC(=O)Nc2cccc(OC)c2)cc1	1.02
